The results in this text go back to PubChem BioAssay (Tox21).

The nature of test [1]: qHTS assay to identify small molecule agonists of the progesterone receptor (PR) signaling pathway - cell viability counter screen (AID 1346799; calls by dose curve; note: nearly all actives have a fitted effect of over 45% in size; note: potency is the fitted concentration of half-maximal effect). To be noted: PR-UAS-bla HEK293T viability, CellTiter-Glo luminescence, 16 h; series mostly up to 92.4 µM. The essentials:
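Multiplexed viability read: CellTiter-Glo luminescence, 30 min RT, following LiveBLAzer FRET measurement on PR-UAS-bla HEK293T cells exposed to compounds 16 hr.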
Background: Quantitative high-throughput screening tests each substance at several concentrations.

Test [2] in a line: qHTS assay to identify small molecule agonists of the TGF-beta/Smad signaling pathway (AID 1346859; active = well fitted activation curve with a large enough effect in the signal ratio in the repeat runs, not every such curve was filed as active; the % refers to the signal ratio). The conditions noted are these: SBE-bla HEK293T, TGF-beta/Smad beta-lactamase reporter, 5 h; series mostly up to 76.8 µM. The essentials:
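Screening used HEK 293T SBE-bla cells at 4,000/well. Test agents: 5 hr, 37 C. Detection: FRET substrate, 2 hr RT, then excitation 405 nm with emissions at 460 and 530 nm.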

Test [3] addresses Thyrotropin-releasing hormone receptor (Homo sapiens) (UniProt P34981). Nature of the test: qHTS assay to identify small molecule agonists of the thyrotropin-releasing hormone receptor (TRHR) signaling pathway (AID 1346891; calls by dose curve; note: potency is the fitted concentration of half-maximal effect). The conditions noted are these: TRHR-HEK293 calcium fluorescence, agonist mode; series mostly up to 57.6 µM. The essentials: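 Readout was intracellular calcium fluorescence in TRHR-Hek293 cells. Cells were incubated 18 h, dye-loaded 2 h at 37 °C, and treated with compound in agonist mode.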

The nature of test [4]: Human pregnane X receptor (PXR) small molecule agonists, qHTS cell viability counter screen (AID 1346977). Note: nearly all actives have a fitted effect of over 50% in size. Note: potency is the fitted concentration of half-maximal effect. The conditions noted are these: PXR-Luc HepG2 viability, CellTiter-Fluor, 24 h; series mostly up to 92.4 µM. The essentials:
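In each well, the PXR reporter HepG2 line was checked for viability: CellTiter-Fluor reagent added 23hr post-dosing, fluorescence read after 1hr incubation at 37C.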

A short description of test [5]: qHTS assay to identify small molecule agonists of the TGF-beta/Smad signaling pathway - cell viability counter screen (AID 1346829). For activity change, negative = cytotoxicity: top concentration of the series differs between compounds. Note: nearly all actives have a fitted effect of over 45% in size. Note: potency is the fitted concentration of half-maximal effect. The conditions noted are these: SBE-bla HEK293T viability, CellTiter-Glo luminescence, 5 h; series mostly up to 76.8 µM. The essentials:
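After overnight seating at 37 C and 5% CO2, reporter cells got compounds for 5 hr and FRET substrate for 2 hr; cell viability then came from CellTiter-Glo luminescence.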

Test [6] has as its target Thyrotropin-releasing hormone receptor (Homo sapiens) (UniProt P34981). Nature of the test: qHTS assay to identify small molecule antagonists of the thyrotropin-releasing hormone receptor (TRHR) signaling pathway (AID 1346877; active = well fitted inhibition curve with a large enough effect in the repeat runs, not every such curve was filed as active; note: potency is the fitted concentration of half-maximal effect). The conditions noted are these: TRHR-HEK293, TRH-induced calcium fluorescence, antagonist mode; series mostly up to 51.3 µM. The essentials: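 Following an 18 h incubation at 37 °C and a 2 h calcium dye load, TRHR-HEK293 cells were exposed to compound (5 min, room temperature) and challenged with TRH, 1 nM final.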

The nature of test [7]: Caspase-3/7 induction in HepG2 cells by small molecules, qHTS assay (AID 1346978). Note: nearly all actives have a fitted effect of over 15% in size. Note: potency is the fitted concentration of half-maximal effect. To be noted: HepG2 caspase-3/7 activation, Caspase-Glo luminescence, 17 h; series mostly up to 92.4 µM. The essentials:
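Wild-type HepG2 cells, 2,000/well, settled 5 hr at 37 C and 5% CO2, then compound-treated for 17 hr; caspase-3/7 activity read by luminescent Caspase-Glo 3/7 after 30 min at room temperature.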

A short description of test [8]: qHTS assay to identify small molecule antagonists of the TGF-beta/Smad signaling pathway - cell viability counter screen (AID 1346824). Note: nearly all actives have a fitted effect of over 50% in size. Note: potency is the fitted concentration of half-maximal effect. The conditions noted are these: SBE-bla HEK293T viability, CellTiter-Glo luminescence; series mostly up to 76.8 µM. The essentials:
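SBE-bla HEK 293T cells, incubated overnight, then compound plus 0.25 ng/mL TGF-beta1 (stock added) for 5 hr at 37 C. Viability was read in the same wells by CellTiter-Glo luminescence after 30 min at room temperature.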

“And” between values parts separate entries of the source, which are not always exact repeats. Identical values can stand only once. A number with no mark means an inactive call. Results filed as inconclusive are left out. The source made the active and inactive calls. Unless noted, calls come from the whole dose curve; as a rule, active = well fitted curve in the direction sought with a large enough effect in the repeat runs; inconclusive = weak or mixed curves; inactive = no such curve, though single readings can be large; an effect the other way counts as inactive or inconclusive.
% is set by controls: 0 for no effect and ±100 for the full control effect.

Chain of Thyrotropin-releasing hormone receptor (Homo sapiens) (P34981 whole entry, looked up): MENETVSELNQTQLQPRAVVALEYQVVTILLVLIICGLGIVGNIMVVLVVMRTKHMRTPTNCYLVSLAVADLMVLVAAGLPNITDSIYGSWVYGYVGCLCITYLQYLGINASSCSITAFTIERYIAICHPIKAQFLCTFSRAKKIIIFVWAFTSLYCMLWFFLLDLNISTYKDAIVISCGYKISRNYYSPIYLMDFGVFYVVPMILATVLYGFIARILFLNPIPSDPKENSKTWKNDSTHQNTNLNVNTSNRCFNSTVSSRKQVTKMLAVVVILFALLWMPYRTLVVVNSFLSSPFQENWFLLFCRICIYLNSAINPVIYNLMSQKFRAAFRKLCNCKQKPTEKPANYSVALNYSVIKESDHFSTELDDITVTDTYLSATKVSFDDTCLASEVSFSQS

For the compound `O=C1NCCN1CCN1CCC(c2cn(-c3ccc(F)cc3)c3ccc(Cl)cc23)CC1`, the Potency entry in test [1], in test [2] and in test [3] was “inactive” each time. The Potency in test [4] was 29.8 µM (active).
`O=C(NO)c1ccccc1`: the Potency entry in test [5], in test [6], in test [3], in test [4] and in test [7] was “inactive” in each case.
In the case of `Nc1ccc2cc3ccc(N)cc3nc2c1`, the Potency result in test [8] and in test [5] was “inactive” throughout. Besides, the Potency in test [6] is 33.8 µM (active); in test [3], 15.5 µM (active) and 13.5 µM (active); in test [7] it was 30.6 µM (active) and 29.8 µM (active).
For the compound `CC1CCCNC1` (configuration not stated), the Potency entry in test [8], in test [5], in test [6], in test [3] and in test [7] was “inactive” throughout.
For `CC(C)(C)CC(C)(C)c1ccccc1O`, the Potency in test [8] is 31.1 µM (active); in test [5], 49.2 µM (active); in test [4] it was 70.8 µM (active); in test [7], 48.8 µM (active).
Take `Brc1ccccc1-c1ccccc1`: the Potency entry in test [8], in test [5], in test [2], in test [6], in test [3] and in test [4] was “inactive” in each case.
For `COc1cc(C(C)C)c2c(c1)S(=O)(=O)N(COc1cc(=O)n3cccc(OCCN4CCCCC4)c3n1)C2=O`, the activity change, negative = cytotoxicity was 20.1% [at 19 µM] in test [1] and 15.8% [at 15.8 µM] in test [5]. Besides, the viability change, negative = cytotoxic in test [8] is 14.4% [at 15.8 µM]. Further, the activation in test [2] was -2.24% [at 15.8 µM]; in test [3] it was -1.34% [at 11.8 µM]. The activity, negative = inhibition in test [6] is 0.273% [at 10.5 µM]. Also, the caspase activation in test [7] is 0.878% [at 19 µM].
As for `N#CSCSc1nc2ccccc2s1`, the Potency entry in test [1] and in test [3] was “inactive” throughout. Moreover, the Potency in test [4] is 19.3 µM (active).
With `CCCCCCCCCCOCC(O)CN` (configuration not stated), the Potency is 29.8 µM (active) in test [1], 26.6 µM (active) in test [4] and 29.8 µM (active) in test [7]. Moreover, the Potency entry in test [8], in test [2], in test [6] and in test [3] was “inactive” in each case.
With `O=C(Nc1ccc(Cl)cc1)Nc1ccc(Cl)c(C(F)(F)F)c1`, the Potency in test [5] is 15.1 µM (active); in test [4] it was 7.5 µM (active). Further, the Potency entry in test [2], in test [6], in test [3] and in test [7] was “inactive” throughout.
On to `N[C@@H](CSSC[C@H](N)C(=O)O)C(=O)O`, for which the viability change, negative = cytotoxic in test [8] was -1.61% [at 0.29 µM]. Further, the activity change, negative = cytotoxicity was 1.93% [at 0.29 µM] in test [5] and -23% [at 0.349 µM] in test [4]. For the same compound, the activation in test [2] was 1.61% [at 0.29 µM]. Further, the caspase activation in test [7] is 0.0664% [at 0.349 µM].
